Assay results as given in PubChem BioAssay (Tox21).
Results filed as inconclusive are left out. Calls of active or inactive are those of the source. Unless noted, calls come from the whole dose curve.

Assays:
[1] = Nuclear factor erythroid 2-related factor 2/antioxidant responsive element (Nrf2/ARE) small molecule agonists: qHTS cell viability counter screen in human keratinocytes (AID 1919968; active = well fitted curve in the direction sought with a large enough effect in the repeat runs; an effect the other way counts as inactive or inconclusive; note: nearly all actives have a fitted effect of over 55% in size; note: potency is the fitted concentration of half-maximal effect)
In short: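 Seed 1,500 KeratinoSens cells per well, then incubate 5 h at 37 C/5% CO2. Add compounds in DMSO and incubate 23 h. Add CellTiter-Fluor, wait 1 h and read fluorescence.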

[2] = Nuclear factor erythroid 2-related factor 2/antioxidant responsive element (Nrf2/ARE) small molecule agonists: luciferase reporter gene qHTS assay in human keratinocytes (AID 1919969); note: nearly all actives have a fitted effect of over 35% in size; note: potency is the fitted concentration of half-maximal effect
[3] = molecular target: Gonadotropin-releasing hormone receptor (Homo sapiens) (UniProt P30968); experiment: Human gonadotropin-releasing hormone receptor (GnRHR) small molecule agonists, calcium flux assay in GnRHR-HEK293 cells (AID 1920063); note: nearly all actives have a fitted effect of over 35% in size; note: potency is the fitted concentration of half-maximal effect
In short: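 Cells: HEK293 stably expressing human GnRHR. Steps: overnight (18 h) culture, 1 h calcium dye loading at 37 C, compound addition, kinetic fluorescence read at 480/540 nm. Each compound tested at 15 concentrations in triplicate.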

[4] = molecular target: KiSS-1 receptor (Homo sapiens) (UniProt Q969F8); experiment: Human kisspeptin (KISS1R) small molecule agonists, calcium flux assay in KISS1R-HEK293 cells (AID 1920064; active = well fitted curve in the direction sought with a large enough effect in the repeat runs; an effect the other way counts as inactive or inconclusive; note: potency is the fitted concentration of half-maximal effect)
In short: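 Cells plated and incubated 18 h; dye added, 1 h at 37 C; compounds in DMSO pinned in; signal read at 480/540 nm every second for 3 min. Each compound tested at 15 concentrations in triplicate.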

[5] = G protein-coupled receptor (GPCR) small molecule agonists, calcium flux assay: HEK293 wild type cell line counter screen (AID 1920065); note: potency is the fitted concentration of half-maximal effect
In short: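 Counter-screen of the Tox21 10K library for non-specific calcium release: dye-loaded cells received compounds in DMSO and were monitored by kinetic fluorescence (480/540 nm, 3 min). Fifteen concentrations, run in triplicate.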

[6] = p53 small molecule agonists, cell-based qHTS assay with rat liver microsomes (AID 1963578); note: potency is the fitted concentration of half-maximal effect
In short: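 With rat liver microsomes and NADPH present (0.5 mg/mL final each), p53RE-bla cells are treated with compound for 16 h at 37 C. LiveBLAzer detection mixture is then applied for 2 h at room temperature in the dark.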

[7] = molecular target: 5-hydroxytryptamine receptor 2A (Homo sapiens) (UniProt P28223); experiment: 5-hydroxytryptamine receptor 2A (HTR2A) small molecule antagonists, cell-based qHTS assay (AID 1963586); note: nearly all actives have a fitted effect of over 45% in size; note: potency is the fitted concentration of half-maximal effect
In short: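 Antagonist-mode intracellular calcium assay: DOI (4 nM) added after 5 min compound pre-incubation at room temperature to dye-loaded HTR2A-CHO cells. Fluorescence followed for 3 min, sampled every second.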

[8] = molecular target: Muscarinic acetylcholine receptor M1 (Homo sapiens) (UniProt P11229); experiment: Cholinergic receptor muscarinic 1 (CHRM1) small molecule agonists, cell-based qHTS assay (AID 1963589); note: nearly all actives have a fitted effect of over 35% in size; note: potency is the fitted concentration of half-maximal effect
In short: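 Agonist-mode qHTS in CHO cells stably carrying human muscarinic M1. Intracellular calcium is tracked by fluorescence every second after compound transfer; each compound runs at 15 concentrations in three independent runs.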

[9] = molecular target: Beta-2 adrenergic receptor (Homo sapiens) (UniProt P07550); experiment: Adrenergic beta2 receptor (ADRB2) small molecule antagonists, cell-based qHTS assay (AID 1963592); note: nearly all actives have a fitted effect of over 50% in size; note: potency is the fitted concentration of half-maximal effect
In short: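 Cells (CHO, stable ADRB2 overexpression) incubated 18-20hr at 37C; compounds added from DMSO; agonist mix (1nM isoproterenol, 100uM IBMX, 25uM Ro-20-1724) added; 0.5hr RT; d2-cAMP and anti-cAMP-cryptate added; 1hr RT; 665/615 nm read.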

[10] = molecular target: D(2) dopamine receptor (Homo sapiens) (UniProt P14416); experiment: Dopamine D2 receptor (DRD2) small molecule agonists, cell-based qHTS assay (AID 1963594); note: nearly all actives have a fitted effect of over 35% in size
In short: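 cAMP accumulation in DRD2-HEK293 cells measured by HTRF after 1 h detection; compounds added 10 min before NKH477 (200nM […]) forskolin-analogue stimulation, 30 min at room temperature, with Ro20-1724 present at 0.1 mM final.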

[11] = molecular target: D(2) dopamine receptor (Homo sapiens) (UniProt P14416); experiment: Dopamine D2 receptor (DRD2) small molecule antagonists, cell-based qHTS assay (AID 1963595; active = well fitted inhibition curve with a large enough effect in the signal ratio in the repeat runs, with a control signal flat; the % refers to the signal ratio; note: potency is the fitted concentration of half-maximal effect)
In short: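 Antagonist mode in DRD2-HEK293 cells: after compound addition with 0.1 mM Ro20-1724, cells received quinpirole (12 nM) and NKH477 (200 nM) for 30 min at room temperature; HTRF cAMP read after 1 h detection.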

[12] = p53 small molecule agonists, cell-based qHTS assay with human liver microsomes: qHTS cell viability counter screen (AID 1963579); note: nearly all actives have a fitted effect of over 45% in size; note: potency is the fitted concentration of half-maximal effect
In short: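 In this multiplexed counter screen, the reporter plates were subsequently treated with CellTiter-Glo so that cell viability, reflected by luminescence, could be recorded for p53RE-bla cells dosed 16 h with compounds under microsomal activation (HLM and NADPH).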

[13] = p53 small molecule agonists, cell-based qHTS assay with rat liver microsomes: qHTS cell viability counter screen (AID 1963580); note: nearly all actives have a fitted effect of over 45% in size; note: potency is the fitted concentration of half-maximal effect
In short: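 Intracellular ATP, by CellTiter-Glo luminescence, defines viability. HCT-116 p53RE-bla cells, 4,000 per well, were compound-treated in the presence of rat liver microsomes and NADPH for 16 h at 37 C.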

[14] = molecular target: Beta-2 adrenergic receptor (Homo sapiens) (UniProt P07550); experiment: Adrenergic beta2 receptor (ADRB2) small molecule agonists, cell-based qHTS assay (AID 1963593);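 note: CHO cells stably overexpressing human ADRB2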
In short: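 CHO cells stably over-expressing ADRB2 were plated overnight at 37C, then dosed with compounds plus a stimulation mix containing 100uM IBMX and 25uM Ro-20-1724 for 0.5hr at room temperature. cAMP was measured by HTRF competition, 1hr.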

[15] = molecular target: 5-hydroxytryptamine receptor 2A (Homo sapiens) (UniProt P28223); experiment: 5-hydroxytryptamine receptor 2A (HTR2A) small molecule agonists, cell-based qHTS assay (AID 1963587); note: nearly all actives have a fitted effect of over 30% in size; note: potency is the fitted concentration of half-maximal effect
In short: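 Kinetic calcium-flux fluorescence (2 min, 1 sec intervals) after compound addition in agonist mode. HTR2A-CHO cells were cultured 18 h, then dye-loaded 1 h at 37 C.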

[16] = molecular target: Muscarinic acetylcholine receptor M1 (Homo sapiens) (UniProt P11229); experiment: Cholinergic receptor muscarinic 1 (CHRM1) small molecule antagonists, cell-based qHTS assay (AID 1963588); note: nearly all actives have a fitted effect of over 40% in size; note: potency is the fitted concentration of half-maximal effect
In short: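 CHRM1-CHO calcium-flux assay, antagonist mode. Cells were seeded 18 h, dye-loaded 1 h at 37 C and given compound for 5 min at RT, then acetylcholine was added at 50nM. FDSS fluorescence was read 3 min; 15 concentrations, three runs.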

[17] = cAMP Responsive Elements (CRE) small molecule agonists, cell-based qHTS assay (AID 1963590)
In short: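 Agonist mode qHTS in CRE-bla HEK 293T cells: compounds dosed from DMSO for 3 h at 37 C/5% CO2, followed by LiveBLAzer B/G FRET substrate for 2 h at room temperature.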

[18] = cAMP Responsive Elements (CRE) small molecule antagonists, cell-based qHTS assay (AID 1963591; active = well fitted inhibition curve with a large enough effect in the signal ratio in the repeat runs, not every such curve was filed as active; the % refers to the signal ratio)
In short: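 Antagonist mode: test compounds are co-incubated with the adenylyl cyclase activator NKH477 (0.25 uM final) on CRE-bla HEK293T cells for 3 h at 37 °C, followed by LiveBLAzer substrate loading.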

[19] = p53 small molecule agonists, cell-based qHTS assay: qHTS cell viability counter screen (AID 1963581); note: nearly all actives have a fitted effect of over 45% in size; note: potency is the fitted concentration of half-maximal effect
In short: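 Cells: HCT-116 with p53 response element-driven beta-lactamase. Treatment: 16 h, 37 C, compounds in DMSO. Read: CellTiter-Glo luminescence after 30 min RT.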

[20] = p53 small molecule agonists, cell-based qHTS assay (AID 1963582; active = well fitted activation curve with a large enough effect in the signal ratio in the repeat runs, not every such curve was filed as active; the % refers to the signal ratio)
In short: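 Quantitative HTS in p53RE-bla cells: after a 5 h settling period, compounds delivered in DMSO were left on cells for 16 h at 37 C, and reporter induction was measured as fluorescence following 2 h substrate loading.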

Measured: Potency

5-hydroxytryptamine receptor 2A (Homo sapiens), sequence (P28223 whole entry, looked up): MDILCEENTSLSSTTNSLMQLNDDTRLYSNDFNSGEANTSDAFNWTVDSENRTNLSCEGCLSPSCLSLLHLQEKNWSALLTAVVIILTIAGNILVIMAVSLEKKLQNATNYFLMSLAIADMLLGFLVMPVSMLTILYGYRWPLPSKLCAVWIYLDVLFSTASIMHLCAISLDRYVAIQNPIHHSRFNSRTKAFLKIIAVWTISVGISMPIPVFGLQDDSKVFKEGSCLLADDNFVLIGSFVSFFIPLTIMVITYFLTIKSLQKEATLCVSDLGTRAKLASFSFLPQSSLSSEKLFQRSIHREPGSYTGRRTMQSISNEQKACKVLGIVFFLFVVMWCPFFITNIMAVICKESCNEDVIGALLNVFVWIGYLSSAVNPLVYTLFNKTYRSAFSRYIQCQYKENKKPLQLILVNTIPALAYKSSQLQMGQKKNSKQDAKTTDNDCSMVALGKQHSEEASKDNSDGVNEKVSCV
Gonadotropin-releasing hormone receptor (Homo sapiens), sequence (P30968 whole entry, looked up): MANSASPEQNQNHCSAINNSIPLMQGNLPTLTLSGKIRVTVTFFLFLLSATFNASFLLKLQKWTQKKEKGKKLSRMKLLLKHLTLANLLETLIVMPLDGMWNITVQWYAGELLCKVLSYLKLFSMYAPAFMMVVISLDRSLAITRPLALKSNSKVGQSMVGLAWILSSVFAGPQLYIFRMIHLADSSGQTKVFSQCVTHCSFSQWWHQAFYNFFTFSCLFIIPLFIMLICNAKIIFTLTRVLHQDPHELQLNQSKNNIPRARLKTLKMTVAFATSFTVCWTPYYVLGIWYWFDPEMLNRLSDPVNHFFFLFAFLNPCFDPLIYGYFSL
Beta-2 adrenergic receptor (Homo sapiens), sequence (P07550 whole entry, looked up): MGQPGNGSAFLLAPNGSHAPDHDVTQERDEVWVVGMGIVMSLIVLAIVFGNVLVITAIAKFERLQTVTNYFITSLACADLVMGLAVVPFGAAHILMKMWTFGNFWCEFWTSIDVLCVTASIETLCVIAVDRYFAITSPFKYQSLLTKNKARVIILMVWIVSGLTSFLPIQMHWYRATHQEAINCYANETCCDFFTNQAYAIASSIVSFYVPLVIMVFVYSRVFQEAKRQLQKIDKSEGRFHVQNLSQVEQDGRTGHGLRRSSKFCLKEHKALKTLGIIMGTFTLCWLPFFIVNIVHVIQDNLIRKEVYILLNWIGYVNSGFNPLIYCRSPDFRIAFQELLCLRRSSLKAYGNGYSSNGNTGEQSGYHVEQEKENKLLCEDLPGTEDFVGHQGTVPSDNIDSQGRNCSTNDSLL
Muscarinic acetylcholine receptor M1 (Homo sapiens), sequence (P11229 whole entry, looked up): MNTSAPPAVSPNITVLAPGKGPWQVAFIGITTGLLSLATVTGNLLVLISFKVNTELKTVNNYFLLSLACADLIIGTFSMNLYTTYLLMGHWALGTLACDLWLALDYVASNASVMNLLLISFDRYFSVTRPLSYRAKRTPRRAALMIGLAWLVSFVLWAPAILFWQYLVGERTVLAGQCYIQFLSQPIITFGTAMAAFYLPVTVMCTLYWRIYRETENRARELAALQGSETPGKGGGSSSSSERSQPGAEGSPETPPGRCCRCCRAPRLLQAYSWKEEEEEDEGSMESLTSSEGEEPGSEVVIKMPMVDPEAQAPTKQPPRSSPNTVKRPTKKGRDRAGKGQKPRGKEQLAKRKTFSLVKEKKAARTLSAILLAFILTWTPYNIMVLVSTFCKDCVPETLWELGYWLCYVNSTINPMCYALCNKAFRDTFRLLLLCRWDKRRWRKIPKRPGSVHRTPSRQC
D(2) dopamine receptor (Homo sapiens), sequence (P14416 whole entry, looked up): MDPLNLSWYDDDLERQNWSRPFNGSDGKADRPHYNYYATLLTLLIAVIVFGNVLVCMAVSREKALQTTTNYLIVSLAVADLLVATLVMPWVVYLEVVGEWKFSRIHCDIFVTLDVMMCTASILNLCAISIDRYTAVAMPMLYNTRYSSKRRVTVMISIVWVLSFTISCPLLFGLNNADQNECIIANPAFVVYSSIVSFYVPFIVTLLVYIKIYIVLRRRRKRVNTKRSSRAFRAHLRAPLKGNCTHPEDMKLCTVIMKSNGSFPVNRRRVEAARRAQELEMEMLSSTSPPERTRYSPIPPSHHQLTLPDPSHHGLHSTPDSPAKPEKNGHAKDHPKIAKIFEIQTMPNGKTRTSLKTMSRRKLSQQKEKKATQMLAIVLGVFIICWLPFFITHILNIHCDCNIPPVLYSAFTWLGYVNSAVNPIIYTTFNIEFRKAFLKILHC
KiSS-1 receptor (Homo sapiens), sequence (Q969F8 whole entry, looked up): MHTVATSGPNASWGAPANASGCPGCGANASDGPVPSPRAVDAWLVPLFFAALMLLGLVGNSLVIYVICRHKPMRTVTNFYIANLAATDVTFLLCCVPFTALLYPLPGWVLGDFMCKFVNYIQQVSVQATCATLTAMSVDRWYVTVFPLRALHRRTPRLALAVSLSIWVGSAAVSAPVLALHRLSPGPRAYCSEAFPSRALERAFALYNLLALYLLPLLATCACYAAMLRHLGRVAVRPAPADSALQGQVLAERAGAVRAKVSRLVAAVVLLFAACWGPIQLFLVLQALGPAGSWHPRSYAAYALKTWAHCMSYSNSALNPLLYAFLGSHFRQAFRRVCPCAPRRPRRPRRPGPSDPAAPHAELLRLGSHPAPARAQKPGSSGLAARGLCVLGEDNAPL

CCN1CCC2(CC1)COc1cc3c(cc12)N(C(=O)c1ccc(-c2ccc(-c4nnc(C)o4)cc2C)cc1)CC3
active: [1] 25.2 µM
inactive: [2] | [3] | [4] | [5] | [6] | [7] | [8] | [9] | [10] | [11]

CN(C)[C@@H]1C(=O)C(C(N)=O)=C(O)[C@@]2(O)C(=O)C3=C(O)c4c(O)ccc(Cl)c4[C@@](C)(O)[C@H]3C[C@@H]12
inactive: [1] | [2] | [3] | [4] | [5] | [6] | [12] | [13] | [14] | [10] | [11]

CC(C)(OO)c1ccccc1
not listed: [8] | [10] | [11] | [12] | [14] | [19] | [20]
inactive: all other assays above

CCOP(=S)(OCC)Oc1nc(Cl)n(C(C)C)n1
not listed: [6] | [7] | [18]
inactive: all other assays above

CC(C)(C)C(=O)C(Oc1ccc(Cl)cc1)n1cncn1 (stereo not given)
not listed: [7] | [16] | [17]
inactive: all other assays above

CC(Cc1ccccc1)NCCCCl (stereo not given)
not listed: [7] | [16] | [19]
inactive: all other assays above

O=[N+]([O-])c1ccc2c3c(cccc13)CC2
not listed: [6] | [14] | [16] | [18]
inactive: all other assays above

C=C(C)C(=O)[O][Sn]([CH2]CCC)([CH2]CCC)[CH2]CCC
active: [1] 0.306 µM | [2] 0.433 µM | [3] 15.5 µM | [4] 11 µM | [5] 34.7 µM | [12] 14.5 µM | [13] 3.24 µM | [19] 3.63 µM | [7] 1.88 µM | [15] 9.77 µM | [8] 9.77 µM | [9] 1.09 µM | [11] 2.43 µM
inactive: [6]

OC(c1ccccc1)(c1ccccc1)C1CCNCC1
active: [16] 4.6 µM
not listed: [7] | [12] | [17]
inactive: all other assays above

c1ccc2cc3c(cc2c1)-c1cccc2cccc-3c12
active: [6] 18 µM
not listed: [7] | [11] | [17] | [18] | [20]
inactive: all other assays above

[As]#[In]
not listed: [7] | [20]
inactive: all other assays above

C=CCC1(C(C)CC)C(=O)NC(=O)NC1=O (stereo not given)
not listed: [12]
inactive: all other assays above

CC(C)N(Cc1ccccc1)C(=O)C(C)(C)C
not listed: [10] | [12] | [14] | [15]
inactive: all other assays above

O=[N+]([O-])c1cccc2cccnc12
not listed: [7] | [9] | [11]
inactive: all other assays above

c1cc[n+]2c(c1)-c1cccc[n+]1CC2
not listed: [12] | [14] | [19] | [20]
inactive: all other assays above

Clc1ccc(-c2ccccc2)cc1
not listed: [7] | [14] | [18]
inactive: all other assays above

C[N+](C)(C)CCCl
not listed: [8] | [14] | [18] | [19]
inactive: all other assays above

O=[N+]([O-])c1c(Cl)c(Cl)cc(Cl)c1Cl
inactive: [3] | [4] | [5] | [6] | [12] | [19] | [15] | [18] | [9]
active: [1] 43.3 µM | [2] 9.69 µM | [13] 36.3 µM | [16] 11.2 µM
